Screening data (PubChem BioAssay)
A selection: hits, their analogues and other compounds. The true share with any hit is near 19%.
TGFb SMAD3 inh: inhibitors of TGF-b signaling | HepG2 CAGA-GFP TGF-b/SMAD3 reporter, GFP fluorescence, 18 h; TGF-beta stimulated, 500 pg/mL final | Potency, µM (titrated, usually from 46.1 µM), for inactives: top-dose activity, negative = inhibition, most hits filed as inhibitors | actives 1.2% (n = 410,000); also: potency is read from the fitted curve at half-maximal effect; % is scaled to controls: 0 for no effect and ±100 for the full control effect; nearly all actives have a fitted effect of over 65% in size
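HEPG2 CAGA-GFP cells (1000/well, DMEM with 1% FBS) were pre-incubated 2 h at 37 degrees C, given compound by pin tool, then stimulated with TGF-beta at 500 pg/mL final for 18 h before per-cell GFP fluorescence imaging.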
HepG2 viability: HepG2 cytotoxicity, counter-screen for TGF-b inhibitors. HepG2 CAGA-GFP viability, ATP luminescence, 18 h. Potency, µM (titrated, usually from 46.1 µM), without a hit: at the highest dose activity change, negative = cytotoxicity, most hits filed as cytotoxic. actives 0.76% (n = 410,000); also: potency is read from the fitted curve at half-maximal effect
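HepG2 CAGA-GFP cells (1000/well, DMEM with 1% FBS) received compound, then TGF-beta at 500 pg/mL final, and were incubated 18 hours at 37 degrees C. Viability was read by CellTiter-Glo luminescence. Media-only wells were set as complete cell-killing and DMSO as no toxicity.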
TDP1 inh: blocks human tyrosyl-DNA phosphodiesterase 1; Q9NUW8; recombinant TDP1, AlphaScreen DNA substrate cleavage; Potency, µM (doses to about 130 µM), inactives show top-dose activity change, negative = inhibition, usual class: inhibitors; actives 0.28% (n = 350,000); also: potency is read from the fitted curve at half-maximal effect; % is scaled to controls: 0 for no effect and ±100 for the full control effect; nearly all actives have a fitted effect of over 40% in size
Target sequence (Q9NUW8 whole entry, looked up): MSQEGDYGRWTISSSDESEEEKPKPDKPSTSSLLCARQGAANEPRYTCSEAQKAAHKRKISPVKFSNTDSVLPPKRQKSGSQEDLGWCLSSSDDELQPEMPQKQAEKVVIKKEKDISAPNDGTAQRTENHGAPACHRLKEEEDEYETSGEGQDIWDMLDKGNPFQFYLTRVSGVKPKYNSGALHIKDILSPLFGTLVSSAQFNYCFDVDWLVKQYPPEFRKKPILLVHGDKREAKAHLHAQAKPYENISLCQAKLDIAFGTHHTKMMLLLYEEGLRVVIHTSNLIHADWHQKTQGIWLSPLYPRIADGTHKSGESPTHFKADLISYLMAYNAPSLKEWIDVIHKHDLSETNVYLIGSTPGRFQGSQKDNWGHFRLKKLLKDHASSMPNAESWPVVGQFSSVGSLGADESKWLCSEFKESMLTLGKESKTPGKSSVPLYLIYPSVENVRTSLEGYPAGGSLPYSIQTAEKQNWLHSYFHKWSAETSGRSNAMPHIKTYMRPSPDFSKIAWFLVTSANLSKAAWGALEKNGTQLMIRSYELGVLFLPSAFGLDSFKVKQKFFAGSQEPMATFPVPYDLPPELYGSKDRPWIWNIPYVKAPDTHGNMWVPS
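Recombinant human Tdp1 (E. coli-expressed, 1 nM final) preincubated with compounds 15 min at room temperature, then 5'-biotin/3'-phosphotyrosine-FITC DNA substrate (15 nM final) added for 5 min. AlphaScreen beads (10 ug/ml final) added 10 min; cleavage lowers signal.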
TDP1 cell noCPT: qHTS for Inhibitors of human tyrosyl-DNA phosphodiesterase 1 (TDP1): qHTS in cells in absence of CPT. DT40 Tdp1-/- hTDP1 cells, no CPT, ATP luminescence, 48 h. Potency, µM (titrated, usually from 46.2 µM), for the others: at the top dose activity change, negative = growth inhibition, usual class: inhibitors. actives 15% (n = 420,000). AID 686978, 2013; also: potency is read from the fitted curve at half-maximal effect; % is scaled to controls: 0 for no effect and ±100 for the full control effect; nearly all actives have a fitted effect of over 55% in size
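A cellular qHTS used chicken DT40 cells lacking endogenous Tdp1 but carrying stably transfected human TDP1. Compounds were applied without camptothecin, and cell growth kinetics were judged by ATP-dependent luminescence after ≥48 hr.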
DT40 TDP1 CPT: growth inhibition of DT40 Tdp1-/-;hTDP1 cells with camptothecin (screen for TDP1 inhibitors); chicken DT40 Tdp1-/-;hTDP1 cells + 20 nM CPT, ATP luminescence, 48 h; Potency, µM (series often up to 46.2 µM), for inactives: at the highest dose activity change, negative = growth inhibition, usual class: inhibitors; actives 12% (n = 420,000); AID 686979; also: potency is read from the fitted curve at half-maximal effect; % is scaled to controls: 0 for no effect and ±100 for the full control effect; nearly all actives have a fitted effect of over 55% in size
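Chicken DT40 Tdp1-/- cells stably complemented with human TDP1 were seeded at 400 cells/well in medium containing 20 nM camptothecin, exposed to pin-transferred compounds, and grown at 37 °C for at least 48 hr. Viability was read as ATP luminescence.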
IL-1B inflam inh: inflammasome signaling inhibition, IL-1 beta readout; THP-1 LPS/ATP IL-1B secretion, AlphaLISA, 16 h; active compounds read low; activity change, % at 57.5 µM; actives 4.7% (n = 360,000); AID 743279; in the data active = activity change below about -50%; inconclusive = mostly about -30% to -49%; also: % is scaled to controls: 0 for no effect and ±100 for the full control effect
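Secreted IL-1B measured by AlphaLISA bead assay after 16 h compound exposure of THP-1 cells; compounds (final up to 57.5 uM) added 1 h before LPS (250 ng/mL) and ATP (1.25 mM) stimulation; lower signal means less secretion.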
The depositor's hits bear a star; ? = inconclusive; . = no result shown; ! = not confirmed by another sample; [ ] = remark or other dose. Unless noted, calls follow the shape of the dose curve; as a rule, active = well fitted curve in the direction sought with a large enough effect; inconclusive = small, poorly fitted or top-dose-only effect, or another doubt; inactive = no such curve, though single readings can be large; an effect the other way counts as inactive or inconclusive.

SMILES	TGFb SMAD3 inh	HepG2 viability	TDP1 inh	TDP1 cell noCPT	DT40 TDP1 CPT	IL-1B inflam inh
O=S1(=O)c2ccccc2N(Cc2ccc(Cl)cc2F)c2ccccc21	39%	-26%	-10%	?	?	.
COc1ccc(-c2csc3ncnc(NCCCO)c23)cc1	-1%	3%	.	8.2µM*	?	?
CCOc1ccc(CCNC(=O)CSCc2nc(-c3cccc(C)c3)oc2C)cc1OCC	?	-52%	1%	13µM*	?	.
C=CCn1c(-c2ccc(Cl)cc2)c[nH]c1=S	-11%	-6%	2%	?	-13%	10
COc1ccc(NC(=O)CSc2ccc(F)cc2)cc1S(=O)(=O)N1CCCCC1	?	16%	-1%	-85%	21µM*	-5
O=C1/C(=C/C=C/c2ccco2)SC(=S)N1c1ccc(O)cc1	-6%	-7%	.	?	18µM*	-23
COc1cc(C(=O)NCCCN2CCCC2=O)cc(Br)c1OCc1ccccc1	-21%	-21%	2%	18µM*	?	6
CCCCC1CC(=O)NC1(C(=O)OCC)C(=O)OCC (centres undefined)	-17%	4%	.	-6%	15%	?
COc1ccc(-c2cn3nc(N4CCC(C(=O)Nc5ccc(C)cc5)CC4)sc3n2)cc1	0%	5%	4%	21µM*	?	.
COCCNC(=O)C(=O)NCC(c1cccnc1)N1CCN(c2ccccc2)CC1 (centres undefined)	0%	-10%	4%	-20%	1%	.
Cc1ccc(/C=C/c2onc(C)c2S(=O)(=O)N2CCC(C(=O)Nc3ccc(Br)c(C)c3)CC2)cc1	?	-2%	1%	-23%	-26%	.
CN(CC(=O)Nc1cccc(F)c1)C(=O)/C=C/c1ccc(Br)s1	-7%	-8%	-3%	-29%	?	-29
COc1ccc(-c2csc(NC(=O)c3ccc(S(=O)(=O)N4CCc5ccccc5C4)cc3)n2)cc1	6%	9%	2%	?	-13%	14
OC(Cc1ccnc2ccccc12)C(Cl)(Cl)Cl (centres undefined)	9%	-2%	.	10µM*	?	8
C/C(=N\NC(=S)NC(C)C)c1ccccc1	-15%	-8%	.	?	?	-6
Cc1[nH]nc2c1C(c1cc(Br)cs1)C(C#N)=C(N)O2 (centres undefined)	10µM*	-65%	-1%	5.2µM*	4.1µM*	-101*
CN(C)CCCN(C(=O)c1ccc2c(c1)OCCO2)c1nc2ccccc2s1	-28%	-46%	5%	16µM*	?	.
CCOC(=O)c1cnc2cc(C(F)(F)F)ccc2c1Nc1cc(C)ccc1OC	?	7%	-5%	?	-3%	.
Fc1ccc(COc2cccc(CNCc3ccncc3)c2)cc1	-20%	-30%	5%	8.2µM*	?	-11
CCOC(=O)c1ccc(CSc2nncn2N)o1	13%	-14%	-3%	-3%	-12%	5
CCOC(=O)c1cnc2c(ccc3ccccc32)c1Nc1ccccc1O	?	3%	.	?	21µM*	.
CC1(C)Cc2c(c(N3CCOCC3)nc3sc4c(NN)ncnc4c23)CS1	?	-3%	-2%	?	?	64
COc1ccccc1CNC(=O)Cn1c(=O)oc2ccccc21	-2%	-14%	3%	-19%	-1%	.
Cc1c(C(=O)O)c(O)cc2c1C(=O)c1c(O)c([C@H]3O[C@H](CO)[C@@H](O)[C@H](O)[C@H]3O)c(O)c(O)c1C2=O	3%	3%	0.71µM*!	?	8.9µM*	.
O=C(O)/C=C/C(=O)Nc1ccccc1SC(F)(F)C(F)(F)C(F)(F)F	4%	-56%	8%	?	?	-104*
SMILES	TGFb SMAD3 inh	HepG2 viability	TDP1 inh	TDP1 cell noCPT	DT40 TDP1 CPT	IL-1B inflam inh
O=C(NCCN1CCC(n2c(=O)[nH]c3ccccc32)CC1)c1c(F)cccc1F	.	.	.	-33%	-23%	-64*
COc1cc(/C=N/NC2=NC(C)(C)Cc3ccccc32)cc(OC)c1OC	5%	-15%	3%	21µM*	?	-7
COc1ccc(-c2cn3nc(N4CCCC(C(=O)Nc5cccc(Cl)c5C)C4)sc3n2)cc1 (centres undefined)	-7%	-23%	2%	21µM*	?	.
Cc1ccc(OCC(=O)N(Cc2nc(-c3ccccc3)no2)C(C)C)cc1C	?	-29%	-4%	?	?	.
O=C1NC[C@H](CCCCN2C[C@H](Cc3ccccc3)N(CCc3ccc(O)cc3)C(=O)C2=O)N(CCC2CCCCC2)C1=O	.	.	.	?	?	-57*
CN(c1ccc(S(=O)(=O)N2CCOCC2)cn1)C1CCCCC1	?	0%	6%	23µM*	-62%	18
CCO[C@H]1OC(C(=O)NCc2nc3ccccc3[nH]2)=C[C@@H](c2ccc(Br)cc2)[C@@H]1CCCO	-24%	-13%	.	?	?	-16
CC(=O)N1N=C(c2ccc(Br)cc2)CC1c1cccc([N+](=O)[O-])c1 (centres undefined)	-1%	-18%	.	?	?	-11
CCN1CCN(c2ncnc3scc(-c4ccc(C)cc4)c23)CC1	-6%	-22%	2%	?	?	-15
CCOc1ccc(NC(=O)CN(C)C(=O)C2CC(=O)N(c3cccc(SC)c3)C2)cc1OCC (centres undefined)	0%	0%	.	-21%	-10%	-25
O=C(O)c1ccc(CNc2ncnc3nc[nH]c23)cc1	.	.	0%	-2%	8%	.
COc1ccc(-c2c(-c3ccsc3)oc(=O)c3cc(OC)c(OC)cc23)cn1	-16%	-13%	0%	?	?	-2
COc1ccc(-c2cc(Cl)cc3c(=O)c4ccccc4n(C)c23)cc1F	-8%	12%	.	21µM*	18µM*	-12
CCN1CCN(c2nc3ccccc3n3cnnc23)CC1	25%	36%	.	-22%	-7%	-20
